Test results published in PubChem BioAssay (NCATS).
Where “and” joins values, the source holds several entries; their conditions need not be identical. Equal values may be shown once. Inconclusive results are not listed. Calls of active or inactive are those of the source. The call rests on the fitted dose curve; in most records, active means well fitted inhibition curve with a large enough effect in the main read-out, with a control signal flat (not every such curve was filed as active); inconclusive means small, poorly fitted or top-dose-only effect, or effect the other way, or a change in a side signal; inactive means no such curve, though single readings can be large or run the other way.

test: Nrf2 qHTS screen for inhibitors: Validation (AID 493153); conditions: A549 ARE-Fluc reporter, 18-24 h; viability change: measured here: cytotoxicity max response; luciferase luminescence, at 46.1 µM (top of the series)
Description: NIH Molecular Libraries Probe Production Network [MLPCN] NIH Chemical Genomics Center [NCGC] MLPCN Grant: R03-MH092170-01 Assay Provider: Shyam Biswal, Johns Hopkins University Assay Overview: Nrf2 is a transcription factor that maintains cellular redox homoestasis and protects cells from xenobiotics. Nrf2 binds to the antioxidant response element (ARE) to induce gene expression of a broad spectrum of genes that encode for antioxidants. […] Finding a small molecule that act as an inhibitor of Nrf2 function would represent a novel therapeutic target that could lead to improvement in survival of patients undergoing chemo- and/or radio- therapy. 1. Shibata, T., et al., Genetic Alteration of Keap1 Confers Constitutive Nrf2 Activation and Resistance to Chemotherapy in Gallbladder Cancer. Gastroenterology, 2008. 2. Sjoblom, T., et al., The consensus coding sequences of human breast and colorectal cancers. Science, 2006. 314(5797): p. 268-74.
Assay Protocol Summary: A concentration-response assay was performed with A549 ARE_Fluc cells which are suspended in 5% FBS OPTI-MEM. Five uL were dispensed into 1536-well white TC-treated plate using the Kalypsys dispenser to achieve a density of 5000 cells/well in all columns except column 1. The plate is incubated at 37deg C at 5% CO2 for 2 hours before 23 nL of compounds are added with the Kalypsys pin tool equipped with a 1,536-pin array containing 10-nL slotted pins (FP1S10, 0.457-mm diameter, 50.8 mm long; V&P Scientific). The control compounds Budesonide and Staurosporine are both added at a concentration of 2mM and Budesonide is also added as a 1:10 titration, starting at 200uM, to achieve dose-response. After an 18-24 hour incubation at 37deg C at 5% CO2, 5ul of medium is added to column 1. Afterwards 1ul of 5x of CellTiter-Fluor (Promega) is added to every well. The plate is then incubated at 37deg C at 5% CO2 for 30 minutes before they are read on the ViewLux (Perkin Elmer) for a fluorescent read Ex=405(10)/Em=525(10) for a 3 second exposure, 2x binning, and high gain. Then 3 uL of 3x BugLite is dispensed into all wells and the plate is incubated at ambient room temperature for 15 minutes. Afterwards another ViewLux read is performed using the clear filter to get a luminescent read with the settings of 40 second exposure, 2x binning, and high gain. Cytotoxicity is assessed through the first fluorescent read and then biochemical activity against Nrf2 is measured in the luminescent read.

SMILES	viability change	outcome
NCCc1ccc(O)cc1	-8.88%	inactive
O=P1(N(CCCl)CCCl)NCCCO1 (stereo not drawn)	-1.15%	inactive
COc1ccc2c(c1OC)C(=O)O[C@H]2[C@@H]1c2cc3c(cc2CCN1C)OCO3	5.02%	inactive
C=C(C)[C@H]1CN[C@H](C(=O)O)[C@H]1CC(=O)O	1.68%	inactive
CN1C(=O)CCS(=O)(=O)C1c1ccc(Cl)cc1 (stereo not drawn)	-1.88%	inactive
CC(C)c1cccc(C(C)C)c1O	0.059%	inactive
CC(C)N(CCC(C(N)=O)(c1ccccc1)c1ccccn1)C(C)C (stereo not drawn)	0% and 10.1%	inactive
O=c1[nH]oc2c1CCNC2	-2.38%	inactive
CCC1(c2ccc(N)cc2)CCC(=O)NC1=O (stereo not drawn)	1.18%	inactive
CC(C)(C)NCC(O)c1ccccc1Cl (stereo not drawn)	0.543%	inactive
CC(NC(C)(C)C)C(=O)c1cccc(Cl)c1 (stereo not drawn)	5.02%	inactive
CN=C(NC#N)NCCSCc1nc[nH]c1C	0.983%	inactive
CCCCC/C=C\C/C=C\C/C=C\C/C=C\CCCC(=O)NCC(=O)O	2.11%	inactive
Cc1ncsc1CCCl	6.84%	inactive
